{"source": "PubChem BioAssay", "data": [{"target": "Torsin-1A (Homo sapiens) (UniProt O14656)", "sequence (O14656 whole entry, looked up)": "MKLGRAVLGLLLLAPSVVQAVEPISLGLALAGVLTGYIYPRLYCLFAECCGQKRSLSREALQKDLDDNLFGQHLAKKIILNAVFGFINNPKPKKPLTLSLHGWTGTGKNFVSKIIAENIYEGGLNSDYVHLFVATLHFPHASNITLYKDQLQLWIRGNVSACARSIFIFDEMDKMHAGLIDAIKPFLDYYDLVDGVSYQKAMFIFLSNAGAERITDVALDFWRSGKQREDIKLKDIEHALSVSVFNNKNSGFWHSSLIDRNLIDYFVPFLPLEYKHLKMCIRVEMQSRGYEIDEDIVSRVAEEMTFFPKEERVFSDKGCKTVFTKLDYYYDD", "assay": "TOR1A wild-type binding on microarray – cell lysate, small-molecule microarray, lysate, 635/667 nm, primary screen (AID 1149)", "conditions": "COS7 hTOR1A-WT lysate, 635 nm fluorescence, higher = more signal", "values": [{"smiles": "COC(=O)C(CC#Cc1ccc2c(c1)[C@]1(C(=O)N2)[C@H](c2ccc(OCCO)cc2)N2[C@H](c3ccccc3)[C@H](c3ccccc3)OC(=O)[C@H]2[C@@H]1C(N)=O)C(=O)OC", "composite z-score": 0.598}, {"smiles": "COC(=O)C(CC#Cc1ccc2c(c1)[C@]1(C(=O)N2)[C@H](c2ccccc2OCCO)N2[C@H](c3ccccc3)[C@H](c3ccccc3)OC(=O)[C@H]2[C@@H]1C(=O)N1CCN(c2ncccn2)CC1)C(=O)OC", "composite z-score": 1.03}, {"smiles": "COC(=O)Cn1c(C(=O)N(C)C)cc2c1C[C@H]1CN(C(=O)c3ccccc3)[C@@](Cc3ccccc3)(C(=O)OC)[C@@H]21", "composite z-score": 0.263}, {"smiles": "COC(=O)[C@@]1(Cc2ccc(OC)cc2)[C@@H]2[C@@H](CC(=O)[C@H]2CC(=O)C(=O)N(C)C)CN1C(=O)c1ccccc1", "composite z-score": -0.0909}, {"smiles": "COC(=O)[C@@]1(Cc2ccccc2)[C@H]2c3cc(C(=O)N(C)C)n(Cc4nc5ccccc5[nH]4)c3C[C@H]2CN1C(=O)c1ccccc1", "composite z-score": 0.626}, {"smiles": "COCCOC(=O)N1C(=O)[C@@]2(c3cc(C#CCCO)ccc31)[C@H](C(=O)N1CCN(c3ncccn3)CC1)[C@H]1C(=O)O[C@H](c3ccccc3)[C@H](c3ccccc3)N1[C@@H]2c1ccc(OCCO)cc1", "composite z-score": -0.279}, {"smiles": "C=C(CCCC)/C(=C/C[C@@H](OC(C)=O)c1cccc(OCCO)c1)c1cc(C(=O)OC)ccc1OC", "composite z-score": 0.146}, {"smiles": "C=CCOC(=O)[C@H]1[C@@H]2C(=O)O[C@@H](c3ccccc3)[C@@H](c3ccccc3)N2[C@@H](c2ccc(OCCOC(=O)[C@H]3C[C@H]4C(=O)NCC(=O)N4[C@H]3c3cccc(OCCO)c3)cc2)[C@]12C(=O)Nc1ccc(I)cc12", "composite z-score": 0.418}, {"smiles": "CCOC(=O)C=C1C[C@@H](c2cccc([N+](=O)[O-])c2)O[C@@H](c2cccc([N+](=O)[O-])c2)O1", "composite z-score": 0.167}, {"smiles": "COc1ccc(C#Cc2ccc3c(c2)[C@]2(C(=O)N3)[C@H](c3ccccc3OCCO)N3[C@H](c4ccccc4)[C@H](c4ccccc4)OC(=O)[C@H]3[C@@H]2C(=O)NC[C@H](O)c2ccccc2)cc1", "composite z-score": 0.138}, {"smiles": "C=CC[C@H](O)c1ccc(O)c2ccccc12", "composite z-score": 0.172}, {"smiles": "Cc1ccc(S[C@]2(C(=O)NCCN3CCOCC3)CC(=O)N(C(C)C)[C@@H]2c2ccc(CO)cc2I)cc1", "composite z-score": -0.533}, {"smiles": "CN(C)C(=O)[C@]1(CCS(=O)(=O)c2ccccc2)N=C(c2ccc(OCCCO)cc2)O[C@@H]1c1ccccc1CN=[N+]=[N-]", "composite z-score": 0.408}, {"smiles": "C[C@H]1C2[C@H](Cc3ccccc3)NC(=O)[C@]23C(=O)N[C@@H](Cc2ccccc2)C(=O)N2CCC[C@H]2C(=O)NC/C=C/CC/C=C/C3[C@@H]2O[C@]12C", "note": "(stereo not given in full)", "composite z-score": -0.0723}, {"smiles": "C=CCN1C(=O)[C@]2(O[C@H](CCO)[C@@H]([Si](C)(C)c3ccc(OC)cc3)[C@@H]2C)c2cc(N3C(=O)c4ccccc4Oc4ccccc43)ccc21", "composite z-score": 0.493}, {"smiles": "CO[C@H]1O[C@H](CO)[C@@H](OC(=O)Nc2ccccc2)[C@@H]2OC(=O)[C@@H](Cc3ccccc3)C/C=C/C[C@H](Cc3ccccc3)C(=O)O[C@@H]12", "composite z-score": 0.433}, {"smiles": "COC(=O)[C@@]1(Cc2ccc(OC)cc2)[C@H]2c3cc(C(=O)N(C)C)n(Cc4c(CO)[nH]cc(C)c4=O)c3C[C@H]2CN1C(=O)c1ccccc1", "composite z-score": 0.351}, {"smiles": "COc1cccc(C)c1NC(=O)O[C@H]1[C@H](OC(=O)Nc2ccccc2-c2ccccc2)[C@@H](OC(=O)Nc2ccccc2-c2ccccc2)[C@@H](OC)O[C@@H]1CO", "composite z-score": 0.631}, {"smiles": "CCCNC(=O)[C@@]1(Sc2ccc(C)cc2)CC(=O)N(Cc2cc(C(F)(F)F)cc(C(F)(F)F)c2)[C@@H]1c1ccc(CO)cc1", "composite z-score": -0.11}, {"smiles": "COC(=O)[C@@]1(Cc2ccc(F)cc2)[C@H]2c3cc(C(=O)N(C)C)n(Cc4ccc(C(F)(F)F)nc4)c3C[C@H]2CN1C(=O)c1ccccc1", "composite z-score": 0.516}, {"smiles": "COC(=O)[C@@]1(Cc2ccccc2)[C@H]2c3cc(C(=O)N(C)C)n(Cc4ccc(Cl)c(C(F)(F)F)c4)c3C[C@H]2CN1C(=O)c1ccccc1", "composite z-score": -0.172}, {"smiles": "CN1C(=O)C2C=CC(C(O)c3ccc(I)cc3)N(N(c3ccccc3)c3ccccc3)C2C1=O", "note": "(stereo not given)", "composite z-score": -0.728}, {"smiles": "Cc1ccc(S[C@]2(C(=O)NCc3ccccc3)CC(=O)N(Cc3ccccc3C(F)(F)F)[C@@H]2c2ccc(CO)cc2I)cc1", "composite z-score": -0.545}, {"smiles": "COCCCNC(=O)[C@@]1(CCC(=O)OC(C)(C)C)N=C(c2ccc(OCCCO)cc2)O[C@H]1c1ccccc1", "composite z-score": 0.725}, {"smiles": "C=C(COC)/C(=C/C[C@@H](OC(C)=O)c1cccc(OCCO)c1)c1cnc2ccccc2c1", "composite z-score": 0.14}]}]}
